Results filed as inconclusive are left out. Activity calls are given as the source filed them. Unless noted, calls come from the whole dose curve; as a rule, active = well fitted curve in the direction sought with a large enough effect; inconclusive = small, poorly fitted or top-dose-only effect, or another doubt; inactive = no such curve, though single readings can be large; an effect the other way counts as inactive or inconclusive.
Key:
[1] = AP1 Signaling Pathway (AID 357; active = well fitted curve in either direction with a large enough effect, not every such curve was filed as active;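 note: ME-180 reporter cells stimulated with EGF at its EC50 level; % is set by controls: 0 for no effect and ±100 for the full control effect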); settings: ME-180 AP-1-bla reporter, EGF-induced, beta-lactamase ratio, 5 h; at 38 µM (top of the series)
Summary of the method: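 Beta-lactamase reporter under AP-1 response element, ME-180 background. Stimulus: EC50 EGF. Compound exposure 5 h, 37 °C. Detection: CCF4, 2.5 h RT, 460/530 nm. Values: AC50 from titration.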

[2] = molecular target: Cytochrome P450 1A2 (Homo sapiens) (UniProt P05177); assay: p450-cyp1a2 (AID 410; calls by dose curve; note: potency is the fitted concentration of half-maximal effect)
Summary of the method: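 Luminescent readout of luciferin formed from Luciferin-ME by human CYP1A2; data normalized against complete inhibition by 57 uM furafylline. Enzyme 20nM, substrate 100uM at Km, 100mM KPO4 buffer, 60 min reaction at room temperature.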

[3] = NFAT Signaling Pathway (AID 444; active = well fitted curve in either direction with a large enough effect, not every such curve was filed as active;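 note: carbachol stimulus at about its EC50 of 1 µM final; % is set by controls: 0 for no effect and ±100 for the full control effect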); settings: Jurkat NFAT-bla M1, carbachol, beta-lactamase ratio, 5 h; at 38 µM (top of the series)
Summary of the method: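 Read-out: CCF4 FRET ratio (460 nm/530 nm) after 1 h RT dye loading, used for %activity and AC50 from titration series. Cells: Jurkat NFAT-β-lactamase/M1 line, treated with compound plus 1 uM carbachol for 5 h, 37 °C.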

[4] = Stat Signaling Pathway (AID 446; active = well fitted curve in either direction with a large enough effect, not every such curve was filed as active;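 note: ME-180 cervical cancer cells given 40 pM IL-6 alongside compound; SIE-controlled beta-lactamase reporter measured as 460/530 nm FRET emission ratio; % is set by controls: 0 for no effect and ±100 for the full control effect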); settings: ME-180 SIE beta-lactamase reporter, IL-6 stimulated, 5 h; at 38 µM (top of the series)
Summary of the method: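 Screening format detects activators and inhibitors alike: ME-180 SIE-bla cells stimulated at 40 pM IL-6 for 5 hrs with compound, then dual-emission beta-lactamase read at 405 nm excitation.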

[5] = molecular target: Glucocorticoid receptor (Homo sapiens) (UniProt P04150); assay: GR-EFC Redistribution (AID 451; calls by dose curve; note: potency is the fitted concentration of half-maximal effect); settings: CHO-K1 GR-EFC translocation, beta-gal luminescence, 2 h
Summary of the method: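 Translocation of GR-ED fusion to nuclear EA restores b-gal, read by luminescence after 1 h room-temperature detection. Engineered CHO-K1 biosensor cells, 1,000/well, exposed 2 h at 37 C to titrations up to 46 uM final.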

[6] = molecular target: Mitogen-activated protein kinase 10 (Mus musculus) (UniProt Q61831); assay: JNK3 AlphaScreen Assay (AID 530; active = well fitted curve in either direction with a large enough effect, not every such curve was filed as active;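 note: kinase came from lysate of stimulated human HepG2 cells; signal reports phosphorylation of biotinylated GST-cJun 1-79 at Ser73 with 10 µM ATP; % is set by controls: 0 for no effect and ±100 for the full control effect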)
Summary of the method: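 Compound titrations were preincubated 15 minutes at room temperature with substrate, antibody and pre-activated JNK3-containing HepG2 lysate. Reactions were started with 10 uM ATP and stopped with EDTA-containing bead buffer for AlphaScreen detection.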

[7] = molecular target: 3',5'-cyclic-AMP phosphodiesterase 4B (Homo sapiens) (UniProt Q07343); assay: qHTS Assay for Inhibitors of PDE-IV (AID 607; active = well fitted activation curve with a large enough effect in the main read-out, with a control signal flat, not every such curve was filed as active; note: % of control where 0% means no effect)
Summary of the method: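 The readout is membrane depolarisation from a cAMP-sensing CNG channel, detected with a potential dye at ex 535/em 590. Cells were HEK293-derived (endogenous PDE-IV) at 1000 cells/well, titrated up to 22.9 uM final.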

[8] = molecular target: Guanine nucleotide-binding protein G(i) subunit alpha-1 (Homo sapiens) (UniProt P63096); assay: qHTS Assay for Inhibitors of RGS12 GoLoco Motif Activity (Green Fluorophore) (AID 879);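 note: 0% = labeled peptide with Gαi1 and full inhibition = labeled peptide alone without protein; negative values mean loss of peptide binding seen as reduced polarization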
Summary of the method: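 Fluorescence polarization assay: 50 nM Gαi1 with 10 nM FITC-labeled RGS12 GoLoco peptide in 10 mM Tris pH 7.5, 150 mM NaCl, 0.1 mM GDP, 0.05% NP40, 10 min at room temperature with compound.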

[9] = molecular target: Muscarinic acetylcholine receptor M1 (Rattus norvegicus) (UniProt P08482); assay: qHTS Assay for Antagonists of Acetylcholine Muscarinic M1 Receptor: Kinetic Measurement of Intracellular Calcium Response (AID 943);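 note: Fluo-4 calcium signal as peak divided by basal fluorescence over 4 min; nearly all actives have a fitted effect of over 75% in size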
Summary of the method: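 Rat M1-CHO cells, 2000/well, overnight → Fluo-4 no-wash dye with probenecid, 1 h 37C → compound 10 min, room temp → basal read 6 s → carbachol EC80 (100 nM) → 4 min kinetic read; peak/basal.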

[10] = molecular target: Pyruvate kinase (Leishmania mexicana) (UniProt Q27686); assay: qHTS Validation Assay for Inhibitors of Leishmania Mexicana Pyruvate Kinase (AID 945);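 note: 0% = DMSO only neutral control wells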
Summary of the method: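 LmPYK E451W 0.2 nM; 0.5 mM PEP, 0.1 mM ADP, 7 mM MgCl2, 50 mM KCl, imidazole pH 7.2, 0.01% Tween 20, 0.05% BSA; 1 h RT; PKLight luminescence; DMSO-normalized.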

[11] = molecular target: Alpha-galactosidase A (Homo sapiens) (UniProt P06280); assay: Counterscreen for Glucocerebrosidase Inhibitors: qHTS Assay for Human alpha-Galactosidase at pH 4.5 (AID 992); note: 0% is about no effect
Summary of the method: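 Concentration-response curves (0.7 nM to 77 uM final) were modeled with the Hill equation to give AC50. Reactions: 2 nM enzyme, 80 uM fluorogenic alpha-galactoside, pH 4.5 citric acid buffer, 20 min, room temperature.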

[12] = molecular target: alpha-glucosidase (Oryza sativa, rice) (UniProt Q653V4); assay: Counterscreen for Glucocerebrosidase Inhibitors: qHTS Assay for Rice alpha-Glucosidase at pH 5.0 (AID 997);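 note: 0% = full activity with enzyme and -100% = basal without enzyme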
Summary of the method: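 Rice alpha-glucosidase (4 nM final) with 400 uM 4-methylumbelliferyl-alpha-D-glucopyranoside in citrate buffer pH 5.0, 20 min at room temperature, stopped at pH 10; fluorescence 365/440 nm, compounds 0.7 nM–77 uM, AC50 from Hill fits.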

[13] = Validation of Assay for Modulators of Lamin A Splicing (AID 1459; active = well fitted curve in the direction sought with a large enough effect in the signal ratio; the % refers to the signal ratio;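 note: cells exposed to compound for two days before reading; 0% is about no effect; ratio rise marks activators and ratio drop marks inhibitors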)
Summary of the method: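 Splicing correction read as GFP (500-530 nm) over DsRed2 (575-640 nm) object intensity after 48 h compound exposure of reporter HeLa S3 clones (600 cells/well, 2% FBS medium); ancitabine and cycloheximide titrations, 0.5% DMSO as vehicle.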

[14] = qHTS Assay for Lipid Storage Modulators (AID 1519; calls by dose curve); settings: Drosophila S3 cells, BODIPY lipid droplet/cell ratio, laser cytometry, cells loaded with oleic acid
Summary of the method: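 Cells seeded at 5,000 per well were treated with compounds over a concentration series and loaded with oleic acid (400 uM, as added). Lipid droplet fluorescence (488 nm excitation, 500-530 nm channel) was read by laser-scanning cytometry and normalized to 20 uM Triacsin C.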

[15] = molecular target: DNA repair nuclease/redox regulator APEX1 (Homo sapiens) (UniProt P27695); assay: qHTS Validation Assay for Inhibitors of the Human Apurinic/apyrimidinic Endonuclease 1 (APE1) (AID 1705)
Summary of the method: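 Activity read as rising fluorescence (598 nm emission, 525 nm excitation) from incision of a TAMRA/BHQ-2 duplex carrying a THF abasic site (50 nM). Compound and enzyme sat 15 min at RT before substrate start; signal change between first and third 60-s reads.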

[16] = Counterscreen for APE1 Inhibitors: Fluorescent Dye Displacement Validation Assay (AID 1707);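 note: plate controls were ThO with dsDNA and no compound for no effect and ThO without dsDNA for full effect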
Summary of the method: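 Assay buffer: Tris-HCl pH7.5 with 50mM NaCl, 2 mM MgCl2, 0.01% Tween-20. Dye 250 nM, duplex 50 nM final. Readout: decrease in ThO endpoint fluorescence, 480 nm excitation, 540 nm emission.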

[17] = molecular target: Endonuclease 4 (Escherichia coli (strain K12)) (UniProt P0A6C1); assay: Counterscreen for APE1 Inhibitors: qHTS Validation Assay for Inhibitors of Endonuclease IV (AID 1708); note: % is set by controls: 0 for no effect and ±100 for the full control effect
Summary of the method: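 qHTS concentration-response format; LOPAC1280 tested under APE1-screen conditions. 2 nM enzyme, 15 min compound preincubation at RT, then 50 nM TAMRA/BHQ-2 abasic substrate; kinetic fluorescence read, three reads at 60 s intervals.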

3',5'-cyclic-AMP phosphodiesterase 4B (Homo sapiens), sequence (Q07343 whole entry, looked up): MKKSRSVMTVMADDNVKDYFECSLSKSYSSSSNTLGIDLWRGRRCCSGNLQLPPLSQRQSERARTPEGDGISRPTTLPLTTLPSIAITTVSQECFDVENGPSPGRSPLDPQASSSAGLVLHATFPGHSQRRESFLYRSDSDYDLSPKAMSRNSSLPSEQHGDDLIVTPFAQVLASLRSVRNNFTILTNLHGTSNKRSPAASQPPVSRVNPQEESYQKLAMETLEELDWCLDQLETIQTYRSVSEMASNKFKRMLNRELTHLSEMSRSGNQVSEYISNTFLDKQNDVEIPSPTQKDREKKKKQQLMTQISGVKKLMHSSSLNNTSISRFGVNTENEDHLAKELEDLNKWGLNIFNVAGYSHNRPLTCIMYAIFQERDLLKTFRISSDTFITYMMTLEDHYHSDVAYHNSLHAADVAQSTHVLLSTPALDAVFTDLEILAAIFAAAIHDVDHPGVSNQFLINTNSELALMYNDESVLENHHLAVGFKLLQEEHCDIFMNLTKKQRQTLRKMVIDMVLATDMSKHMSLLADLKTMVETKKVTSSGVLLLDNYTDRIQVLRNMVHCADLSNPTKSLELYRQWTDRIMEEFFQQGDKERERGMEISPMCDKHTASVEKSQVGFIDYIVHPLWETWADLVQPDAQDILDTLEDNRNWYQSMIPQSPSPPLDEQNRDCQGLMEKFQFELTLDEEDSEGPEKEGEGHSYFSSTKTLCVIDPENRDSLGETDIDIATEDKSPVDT
Cytochrome P450 1A2 (Homo sapiens), sequence (P05177 whole entry, looked up): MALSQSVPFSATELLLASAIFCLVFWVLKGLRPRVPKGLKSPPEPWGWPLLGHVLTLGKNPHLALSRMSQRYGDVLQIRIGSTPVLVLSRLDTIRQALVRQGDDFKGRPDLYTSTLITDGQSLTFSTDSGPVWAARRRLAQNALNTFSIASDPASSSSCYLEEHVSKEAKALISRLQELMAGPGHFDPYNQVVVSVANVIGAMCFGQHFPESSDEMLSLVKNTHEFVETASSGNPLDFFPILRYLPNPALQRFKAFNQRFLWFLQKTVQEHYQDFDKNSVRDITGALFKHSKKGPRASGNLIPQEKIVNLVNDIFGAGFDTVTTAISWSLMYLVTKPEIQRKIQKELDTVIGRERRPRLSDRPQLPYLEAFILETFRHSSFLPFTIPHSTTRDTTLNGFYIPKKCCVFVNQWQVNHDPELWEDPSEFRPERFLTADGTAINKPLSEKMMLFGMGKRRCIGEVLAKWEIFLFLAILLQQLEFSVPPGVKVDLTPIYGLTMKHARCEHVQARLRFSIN
Pyruvate kinase (Leishmania mexicana), sequence (Q27686 2-499 E452W): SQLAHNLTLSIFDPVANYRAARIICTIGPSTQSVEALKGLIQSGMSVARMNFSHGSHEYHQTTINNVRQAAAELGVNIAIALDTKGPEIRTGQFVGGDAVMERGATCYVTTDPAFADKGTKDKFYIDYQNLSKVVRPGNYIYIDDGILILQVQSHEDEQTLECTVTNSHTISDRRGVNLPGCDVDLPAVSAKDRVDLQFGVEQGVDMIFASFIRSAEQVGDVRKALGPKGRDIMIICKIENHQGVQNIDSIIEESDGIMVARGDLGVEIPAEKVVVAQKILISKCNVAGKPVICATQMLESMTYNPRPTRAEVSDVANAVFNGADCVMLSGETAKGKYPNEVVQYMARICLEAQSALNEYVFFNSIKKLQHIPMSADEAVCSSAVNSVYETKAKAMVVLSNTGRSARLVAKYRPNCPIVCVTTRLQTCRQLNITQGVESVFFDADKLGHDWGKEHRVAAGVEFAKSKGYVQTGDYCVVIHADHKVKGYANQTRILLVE
Guanine nucleotide-binding protein G(i) subunit alpha-1 (Homo sapiens), sequence (P63096 whole entry, looked up): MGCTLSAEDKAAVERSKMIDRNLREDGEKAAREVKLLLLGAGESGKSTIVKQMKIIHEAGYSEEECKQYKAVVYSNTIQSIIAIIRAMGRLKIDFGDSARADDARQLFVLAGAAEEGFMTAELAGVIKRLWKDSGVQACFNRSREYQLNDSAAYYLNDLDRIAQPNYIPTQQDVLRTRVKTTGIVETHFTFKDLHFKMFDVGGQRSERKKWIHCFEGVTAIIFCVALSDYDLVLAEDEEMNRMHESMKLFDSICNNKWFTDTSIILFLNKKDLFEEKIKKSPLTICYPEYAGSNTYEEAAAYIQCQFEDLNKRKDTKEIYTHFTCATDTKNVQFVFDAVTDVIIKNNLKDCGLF
Glucocorticoid receptor (Homo sapiens), sequence (P04150 whole entry, looked up, the tested form may be a part): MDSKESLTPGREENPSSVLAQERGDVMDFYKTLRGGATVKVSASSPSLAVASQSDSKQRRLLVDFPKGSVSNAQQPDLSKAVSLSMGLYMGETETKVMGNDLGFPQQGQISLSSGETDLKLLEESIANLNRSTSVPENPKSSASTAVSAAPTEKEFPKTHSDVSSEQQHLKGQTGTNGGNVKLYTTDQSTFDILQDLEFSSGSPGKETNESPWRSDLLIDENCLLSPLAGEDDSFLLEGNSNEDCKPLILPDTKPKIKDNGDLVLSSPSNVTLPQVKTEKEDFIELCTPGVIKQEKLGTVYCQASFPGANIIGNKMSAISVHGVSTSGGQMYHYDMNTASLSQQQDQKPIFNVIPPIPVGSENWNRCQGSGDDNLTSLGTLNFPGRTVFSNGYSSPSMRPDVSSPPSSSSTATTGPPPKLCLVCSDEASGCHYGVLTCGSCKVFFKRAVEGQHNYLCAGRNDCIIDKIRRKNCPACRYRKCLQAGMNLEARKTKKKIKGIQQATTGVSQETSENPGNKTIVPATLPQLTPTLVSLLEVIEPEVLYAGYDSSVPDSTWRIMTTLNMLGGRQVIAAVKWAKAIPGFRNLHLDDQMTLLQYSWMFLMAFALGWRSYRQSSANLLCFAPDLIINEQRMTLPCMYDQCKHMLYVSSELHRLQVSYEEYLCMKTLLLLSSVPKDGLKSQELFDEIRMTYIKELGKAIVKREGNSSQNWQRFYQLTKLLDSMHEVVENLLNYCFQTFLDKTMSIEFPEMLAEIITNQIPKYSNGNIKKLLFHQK
Muscarinic acetylcholine receptor M1 (Rattus norvegicus), sequence (P08482 whole entry, looked up): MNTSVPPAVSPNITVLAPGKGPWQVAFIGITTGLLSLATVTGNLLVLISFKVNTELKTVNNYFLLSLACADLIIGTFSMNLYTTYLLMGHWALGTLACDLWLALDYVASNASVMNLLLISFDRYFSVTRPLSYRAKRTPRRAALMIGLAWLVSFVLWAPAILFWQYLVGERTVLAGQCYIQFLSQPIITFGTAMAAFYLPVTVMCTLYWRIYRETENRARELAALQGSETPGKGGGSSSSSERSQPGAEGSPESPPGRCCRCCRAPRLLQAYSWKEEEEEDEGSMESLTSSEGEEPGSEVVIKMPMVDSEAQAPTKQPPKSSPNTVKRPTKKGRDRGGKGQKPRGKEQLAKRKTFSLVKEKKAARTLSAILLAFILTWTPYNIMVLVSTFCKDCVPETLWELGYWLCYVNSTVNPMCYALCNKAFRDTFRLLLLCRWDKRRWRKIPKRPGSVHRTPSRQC
Alpha-galactosidase A (Homo sapiens), sequence (P06280 whole entry, looked up): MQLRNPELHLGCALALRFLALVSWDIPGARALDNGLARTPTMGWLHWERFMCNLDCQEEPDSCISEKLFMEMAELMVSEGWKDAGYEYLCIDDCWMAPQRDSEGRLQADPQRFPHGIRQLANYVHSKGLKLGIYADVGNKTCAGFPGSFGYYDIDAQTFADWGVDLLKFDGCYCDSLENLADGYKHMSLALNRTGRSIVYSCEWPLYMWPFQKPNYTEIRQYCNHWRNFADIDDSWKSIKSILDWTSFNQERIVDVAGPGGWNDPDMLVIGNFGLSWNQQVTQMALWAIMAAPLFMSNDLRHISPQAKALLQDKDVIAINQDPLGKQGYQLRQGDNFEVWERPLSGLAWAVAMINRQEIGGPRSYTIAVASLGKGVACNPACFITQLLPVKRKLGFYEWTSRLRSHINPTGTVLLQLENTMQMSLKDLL
DNA repair nuclease/redox regulator APEX1 (Homo sapiens), sequence (P27695 whole entry, looked up): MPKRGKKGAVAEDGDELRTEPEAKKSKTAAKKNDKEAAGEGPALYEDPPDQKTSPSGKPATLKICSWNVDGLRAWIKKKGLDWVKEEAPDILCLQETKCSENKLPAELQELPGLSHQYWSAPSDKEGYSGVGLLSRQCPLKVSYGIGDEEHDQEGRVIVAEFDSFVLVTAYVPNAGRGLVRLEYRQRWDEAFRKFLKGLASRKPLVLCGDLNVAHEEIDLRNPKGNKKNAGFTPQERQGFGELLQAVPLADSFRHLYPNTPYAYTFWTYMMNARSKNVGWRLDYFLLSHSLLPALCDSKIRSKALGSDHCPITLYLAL

CCCn1c(=O)c2[nH]c(-c3ccc(OCC(=O)Nc4ccc(C#N)cc4)cc3)nc2n(CCC)c1=O
-10.7%: max response ([14]; measured here: lipid channel max response)
inactive: activity change, negative = inhibition [1] -2.44% | activity change, negative = inhibition [3] -7.64% | activity, negative = inhibition [4] -13.8% | Potency [5] > 46 µM | Potency [6] | Potency [7] | outcome [8] | Potency [9] | Potency [10] | outcome [11] | outcome [12] | outcome [13] | activity change, negative = inhibition ([14]; at 57.5 µM (top of the series)) 1.01% | Potency [15] | Potency [16] | Potency [17]
-12.2%: max response ([14]; measured here: cell count channel max response)
active: Potency [2] 31.6 µM

Reference: PubChem BioAssay (NCATS)
